# Screens as filed in PubChem BioAssay.
# A selection: hits, their analogues and other compounds. The true share with any hit is near 1.3%.
# NCOA1 inh: human NCOA1 inhibition; Q15788; HEK293 GAL4-SRC1 luciferase reporter, luminescence; inhibition, % at 3.6 µM; 360,000 tested, 0.12% active;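 active = inhibition above the campaign mean plus 3 SD, with each screening campaign given its own cutoff, cut at about 60% in these data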
# NR5A2 inv ag: suppresses constitutive activity of human LRH-1 | inhibition, % at 3.6 µM | 360,000 tested, 0.13% active | O00482 | HEK293T StAR-luciferase reporter, LRH-1 transfected, 24 h;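 active = inhibition above the mean inhibition of all tested compounds plus 3 SD, cut at about 73% in these data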
# SRC3 inh: inhibits human SRC3 coactivator; inhibition, % at 3.6 µM; 360,000 tested, 0.17% active; Q9Y6Q9; HEK293 GAL4-SRC3 luciferase reporter, luminescence;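 active = inhibition above a per-campaign cutoff, the mean of all compounds plus 3 SD, cut at about 60% in these data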;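 also: higher means less SRC3-driven luciferase light from the GAL4 reporter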
# NCOA2 inhibitor: human SRC2 (NCOA2) inhibition | Q15596 | HEK293 GAL4-SRC2 luciferase reporter, luminescence | inhibition, % at 9 µM | 370,000 tested, 0.17% active;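 active = inhibition above the mean inhibition of all tested compounds plus 3 SD, set per campaign, cut at about 52% in these data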
# NR2F2 inh: inhibitors of human COUP-TFII (NR2F2) | P24468 | HEK293T NGFI-A luciferase reporter, luminescence | inhibition, % at 8.6 µM | 370,000 tested, 0.7% active | AID 686940;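 active = inhibition above a per-plate cutoff, mean inhibition of test wells between control levels plus 3 SD, cut at about 38% in these data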;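 also: cells cotransfected with COUP-TFII expression vector driving the NGFI-A reporter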
# Gli-Sufu block: Gli-Sufu pathway antagonism; AID 588413; inhibition, % at 5 µM; 340,000 tested, 0.74% active; Sufu-KO-LIGHT fibroblasts, Gli luciferase reporter luminescence;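 active = inhibition above about 55%, limit read from the data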
# Gli-Sufu confirm: Gli-SUFU antagonism confirmation, single concentration; shares compounds with Gli-Sufu block; Sufu-KO-LIGHT cells, Gli luciferase reporter, luminescence; inhibition, % at 5 µM; 2,500 tested, 40% active; AID 602428;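 active = mean inhibition at 5 µM reaching about 45%, limit read from the data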
# Gli cytotox: cytotoxic in Gli-SUFU antagonist counter-screen; shares compounds with Gli-Sufu block; Sufu-KO-LIGHT cells cytotoxicity, ATP luminescence; cytotoxicity, % at 5 µM; 2,500 tested, 32% active;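 active = mean cytotoxicity at 5 µM above about 25%, limit read from the data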;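 also: cells exposed to compound overnight for roughly 16 to 18 hours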
# Wnt3a counter: counter-screen for Gli-SUFU antagonists: Wnt3a reporter inhibition. 2,500 tested, 20% active. Wnt-LIGHT cells, Wnt3a-driven luciferase reporter, luminescence. inhibition, % at 6.25 µM. shares compounds with Gli-Sufu block;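 active = mean inhibition above about 25%, limit read from the data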
# A number is an active result; - = inactive; . = no result given.
SMILES,NCOA1 inh,NR5A2 inv ag,SRC3 inh,NCOA2 inhibitor,NR2F2 inh,Gli-Sufu block,Gli-Sufu confirm,Gli cytotox,Wnt3a counter
Cc1ccc(OCCOC(=O)c2cc(S(=O)(=O)N3CCCCC3)ccc2N2CCOCC2)cc1,-,-,-,-,-,55,65,28,-
O=C1N/C(=C\c2ccc(O)cc2)C(O)=C1C=NCc1ccccc1,-,-,-,-,-,71.2,47.4,-,-
CCOC(=O)c1cccc(NC(=O)CN(C)S(=O)(=O)c2ccc(F)cc2)c1,.,.,.,-,-,.,.,.,.
CCCC1CCC2(CC1)CCC2OC(=S)Nc1ccc(Cl)cc1 (stereo unspecified),.,.,.,.,-,.,.,.,.
CCCCC(NC(=O)Cc1c(C)c2cc3c4c(oc3cc2oc1=O)CCCC4)C(=O)O (stereo unspecified),-,-,-,-,-,-,.,.,.
Cc1cccc(NC(=O)c2cnn(-c3ccc(F)cc3)c2C2CCNCC2)c1C,-,-,-,-,-,-,-,-,-
CC1Cc2cc(S(=O)(=O)N3CCC(C(=O)N4CCN(c5ccccc5F)CC4)CC3)ccc2N1C(=O)C1CC1 (stereo unspecified),-,-,-,-,-,-,62,-,-
CCN(CC)CCCNc1ncnc2scc(-c3ccc(F)cc3)c12,-,-,-,-,-,-,.,.,.
O=C(N/N=C/c1cn(CCOc2ccccc2)c2ccccc12)c1ccncc1,-,-,-,-,-,-,-,-,-
COc1cccc(NC(=O)CNC(=O)[C@@H]2Cc3ccccc3CN2C(=O)OC(C)(C)C)c1,-,-,-,-,-,65.2,-,-,-
COCCN(Cc1cc2cc3c(cc2nc1Cl)OCO3)C(=O)Nc1ccc(OC)cc1,-,-,-,-,-,-,-,-,-
Cc1ccc(-c2nnc(N3CCC(C)CC3)c3ccccc23)cc1C,-,-,-,-,-,-,-,-,26.7
Cn1nc(CC(=O)Nc2ccc3c(c2)CCC3)c2ccccc2c1=O,-,-,-,-,-,72,68,41,-
COc1cc(C2C3=C(COC3=O)Oc3cc4c(cc32)OCO4)cc(OC)c1OC(C)=O (stereo unspecified),-,-,-,-,-,62.7,49.9,63.3,-
CCCCN1CCS(=O)(=O)N(Cc2cn(Cc3cccc(Cl)c3)nn2)C(C(=O)OC)C1 (stereo unspecified),.,.,.,-,-,.,.,.,.
COCCNC(=O)c1cccc(OC2CCN(Cc3ccc(C(=O)OC)cc3)CC2)c1,-,-,-,-,-,59.9,-,-,-
NC(=O)COc1ncnc2scc(-c3ccc(F)cc3)c12,-,-,-,-,-,-,-,-,-
C[C@@H]1CCN(C2CC2)S(=O)(=O)c2c(cccc2N2CCC[C@@H]2C)O1,.,.,.,-,-,.,.,.,.
CCN(C(=O)CN1C(=O)COc2ccc(S(=O)(=O)N3CCOCC3)cc21)c1ccc(OC)cc1,-,-,-,-,-,-,-,-,-
Cc1oc(-c2cccc(Cl)c2)nc1CN1CCC(C(=O)N2CCN(c3ccccc3F)CC2)CC1,-,-,-,-,-,84,-,-,-
C[C@H]1CN([C@@H](C)CO)C(=O)c2c(c3ccccc3n2C)-c2ccccc2CO[C@H]1CN(C)C(=O)Nc1cccc(F)c1,.,.,.,-,-,.,.,.,.
COc1ccc(Cl)cc1C(=O)NCCN(C)C,-,-,-,-,-,-,.,.,.
C/C(=N\NC(=O)C(C)Oc1ccc([N+](=O)[O-])cc1)c1ccccn1 (stereo unspecified),-,-,-,-,-,88.5,85.3,33.1,56.2
Cc1ccc(C(=O)C2CCN(CC(=O)N(C)C3CCCCC3)CC2)cc1,.,.,.,-,-,.,.,.,.
COc1ccccc1OCC(=O)NNC(=O)C1CCN(c2ncnc3sc(C)c(C)c23)CC1,-,-,-,-,-,-,.,.,.
SMILES,NCOA1 inh,NR5A2 inv ag,SRC3 inh,NCOA2 inhibitor,NR2F2 inh,Gli-Sufu block,Gli-Sufu confirm,Gli cytotox,Wnt3a counter
CC(C)[C@H](NC(=O)[C@H](Cc1ccccc1)NC(=O)OC(C)(C)C)C(=O)N1CCC2CCN(S(=O)(=O)c3ccccc3)CC21 (stereo partly specified),.,.,.,-,-,.,.,.,.
Cc1oc(/N=C/c2ccc(Cl)cc2)c(C#N)c1C,-,-,-,-,-,71.3,-,-,-
CCOc1ccccc1-c1nc(CN2CCCC2c2nccs2)c(C)o1 (stereo unspecified),-,-,-,-,-,-,-,-,-
Cc1ccc(-c2csc(NC(=O)C3=COCCO3)n2)cc1,-,-,-,-,-,-,.,.,.
C=CCn1c(CCC(O)COCCC)n[nH]c1=S (stereo unspecified),-,-,-,-,-,-,-,-,-
O=C(CC1CCCC1)N1CC[C@H]2[C@H](CCCN2Cc2ccccc2)C1,.,.,.,-,-,.,.,.,.
CC(=O)Nc1cccc(NC(=O)/C=C/c2ccc(S(=O)(=O)N3CCOCC3)cc2)c1,-,-,-,-,-,-,.,.,.
C/C(=C\C(=O)c1ccc(Br)cc1)NNC(=O)c1ccccc1,-,-,-,-,-,-,-,-,-
O=C(Nc1ccc(S(=O)(=O)N2CCCCC2)cc1)c1ccncc1,-,-,-,-,-,-,.,.,.
O=C(Nc1ccc2c(c1)Cc1ccccc1-2)NC1CCCCN(Cc2ccc(Cl)cc2)C1=O (stereo unspecified),.,.,.,-,-,.,.,.,.
CCOc1cc(C(=O)N/N=C/C(Br)=C/c2ccccc2)cc(OCC)c1OCC,-,-,-,-,-,-,64,47,-
CCOC(=O)CC[C@@]1(C(=O)OCC)C[C@@H](CC(=O)NCCc2ccccc2OC)C(=O)N2CCCC=C21,.,.,.,-,-,.,.,.,.
COc1ccc(OCC(=O)NC2CCCN(Cc3ccc(Cl)cc3)C2)cc1 (stereo unspecified),-,-,-,-,-,-,-,-,-
O=C(CCn1nnc2ccccc21)N1CCN(c2ccccc2F)CC1,.,.,.,-,-,.,.,.,.
CC1CCCN(CCOc2cccc(Oc3ccccc3)c2)C1 (stereo unspecified),-,-,-,-,-,-,-,-,-
CN(CC(=O)Nc1cccc(S(=O)(=O)N2CCCC2)c1)CC(=O)Nc1ccc(F)c(F)c1F,-,-,-,-,-,-,.,.,.
O=C(Nc1ncc(Cc2ccc(SC(F)F)cc2)s1)c1ccc(OC(F)F)cc1,-,-,-,-,-,60,71,66,-
Cc1cc(C)cc(-n2ccn(CC(=O)NCCc3ccccc3)c(=O)c2=O)c1,-,-,-,-,-,-,-,-,-
O=C(CSCSCC(=O)NCC1CCCO1)NCC1CCCO1 (stereo unspecified),-,-,-,-,-,96,-,-,-
Cc1ccc(NC(=O)/C=C/c2ccc([N+](=O)[O-])s2)c(C)c1,-,-,-,-,-,72.3,-,-,89.7
CCCC1CCC2(CC1)CCC2OC(=S)Nc1ccc(N(C)C)cc1 (stereo unspecified),.,.,.,.,-,.,.,.,.
